Experimental data from PubChem BioAssay (NCATS).
Several values for one entry are separate records, joined by “and”; a condition that tells them apart may be missing. Identical values can stand only once. Results filed as inconclusive are left out. Entries that show only a call come without a potency. Values without a mark were called inactive. Activity calls are given as the source filed them. The call rests on the fitted dose curve; in most records, active means well fitted curve in the direction sought with a large enough effect; inconclusive means small, poorly fitted or top-dose-only effect, or another doubt; inactive means no such curve, though single readings can be large; an effect the other way counts as inactive or inconclusive.

Key:
[1] = target: Cytochrome P450 3A7 (Homo sapiens) (UniProt P24462); test: Cytochrome P450 family 3 subfamily A member 7 (CYP3A7) small molecule antagonists: luciferase biochemical qHTS assay (AID 1963596); further: nearly all actives have a fitted effect of over 40% in size; further: potency means the concentration at half of the fitted maximal effect
Cytochrome P450 3A7 (Homo sapiens), sequence (P24462 whole entry, looked up): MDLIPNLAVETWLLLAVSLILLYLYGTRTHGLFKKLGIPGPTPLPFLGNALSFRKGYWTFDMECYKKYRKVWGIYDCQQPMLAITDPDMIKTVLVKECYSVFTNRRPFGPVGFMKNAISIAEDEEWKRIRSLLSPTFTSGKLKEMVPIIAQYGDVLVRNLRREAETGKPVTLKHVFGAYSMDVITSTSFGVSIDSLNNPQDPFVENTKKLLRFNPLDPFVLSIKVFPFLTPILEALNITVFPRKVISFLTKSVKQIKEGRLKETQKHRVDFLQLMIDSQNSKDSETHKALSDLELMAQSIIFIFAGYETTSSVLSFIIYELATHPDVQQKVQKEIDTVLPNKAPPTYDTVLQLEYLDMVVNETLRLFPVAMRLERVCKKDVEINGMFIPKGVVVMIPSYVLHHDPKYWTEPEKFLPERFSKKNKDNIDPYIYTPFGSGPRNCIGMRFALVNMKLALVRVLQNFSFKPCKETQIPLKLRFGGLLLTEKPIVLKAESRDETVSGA
In short: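 Luminescence from luciferin released by CYP3A7 from a proluciferin substrate, read 20 min after detection reagent. Compound and enzyme-substrate mix sat 10 min before NADPH regeneration solution; reaction ran 1 h at room temperature.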

[2] = Viability qHTS for spleen associated tyrosine kinase inhibitor (SYKi) drug resistant MV4-11 cells (AID 1963824); further: nearly all actives have a fitted effect of over 35% in size; further: potency means the concentration at half of the fitted maximal effect
In short: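 SYK-inhibitor-resistant MV4-11 AML cells were seeded at 500 per well onto compound and cultured 72 hours (37 °C, 5% CO2). CellTiter-Glo was then added, and after 10 min at room temperature, luminescence gave viability.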

[3] = Quantitative highthroughput screen to assess conditional lethalithy of NOMO1 cells grown in RPMI1640 with untreated serum (RPMI+s) (AID 1963876); further: nearly all actives have a fitted effect of over 35% in size; further: potency means the concentration at half of the fitted maximal effect
In short: (§1)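 Each medium arm—HPLM with 10% dialyzed FBS, or RPMI1640 with 5 mM glucose and 10% untreated or dialyzed FBS—was screened against an 11-point, 3-fold compound titration for 48 h at 37 °C, with CellTiter-Glo luminescence as endpoint.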

[4] = Quantitative highthroughput screen to assess conditional lethalithy of NOMO1 cells grown in RPMI1640 with dialyzed fetal bovine serum (RPMI+ds) (AID 1963877); further: nearly all actives have a fitted effect of over 30% in size; further: potency means the concentration at half of the fitted maximal effect; on Viability: series mostly up to about 46 µM
In short: as §1

[5] = Quantitative highthroughput screen to assess conditional lethalithy of NOMO1 cells grown in Human Plasma-Like Medium with dialyzed fetal bovine serum (HPLM+ds) (AID 1963878); further: nearly all actives have a fitted effect of over 35% in size; further: potency means the concentration at half of the fitted maximal effect
In short: as §1

[6] = Quantitative highthroughput screen to assess conditional lethalithy of P12 Ichikawa cells grown in Human Plasma-Like Medium with dialyzed fetal bovine serum (HPLM+ds) (AID 1963879); settings: Potency: viability; further: nearly all actives have a fitted effect of over 35% in size; further: potency means the concentration at half of the fitted maximal effect; on Viability: series mostly up to about 46 µM
In short: as §1

[7] = Quantitative highthroughput screen to assess conditional lethalithy of P12 Ichikawa cells grown in RPMI1640 with dialyzed fetal bovine serum (RPMI+ds) (AID 1963880); settings: Potency: P12-Ichikawa viability; further: nearly all actives have a fitted effect of over 35% in size; further: potency means the concentration at half of the fitted maximal effect
In short: as §1

[8] = Quantitative highthroughput screen to assess conditional lethalithy of P12 Ichikawa cells grown in RPMI1640 with untreated serum (RPMI+s) (AID 1963881); settings: Potency: viability
In short: as §1

[9] = Quantitative highthroughput screen to assess conditional lethalithy of SEM cells grown in RPMI1640 with unreated serum (RPMI+s) (AID 1963883); further: nearly all actives have a fitted effect of over 35% in size; further: potency means the concentration at half of the fitted maximal effect
In short: as §1

[10] = Quantitative highthroughput screen to assess conditional lethalithy of SEM cells grown in RPMI1640 with dialyzed fetal bovine serum (RPMI+ds) (AID 1963884); further: nearly all actives have a fitted effect of over 35% in size; further: potency means the concentration at half of the fitted maximal effect; on Viability: series mostly up to about 46 µM
In short: as §1

[11] = Cellular viability qHTS for adrenocortical cancer (ACC) cell line NCI-H295R (AID 1963990); further: nearly all actives have a fitted effect of over 60% in size; further: potency means the concentration at half of the fitted maximal effect
In short: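 Adrenocortical carcinoma cells, suspended at 300 000 cells/mL in serum-free DMEM plus ITS, rested overnight before pin transfer of compound. After two days' incubation, ATP-dependent luminescence was recorded and curve-fitted.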

[12] = Quantitative highthroughput screen to assess conditional lethalithy of SEM cells grown in Human Plasma-Like Medium with dialyzed fetal bovine serum (HPLM+ds) (AID 1963882); further: nearly all actives have a fitted effect of over 35% in size; further: potency means the concentration at half of the fitted maximal effect; on Viability: series mostly up to about 46 µM
In short: as §1

[13] = Cellular viability qHTS for adrenocortical cancer (ACC) cell line SW-13 (AID 1963989); settings: SW-13 ACC cells viability, CellTiter-Glo, 48 h; activity (max response): hits give low values; further: nearly all actives have a fitted effect of over 65% in size; further: potency means the concentration at half of the fitted maximal effect;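 on activity (max response): cells grown in serum-free medium with ITS supplement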
In short: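 IC50 and maximal-response values come from four-parameter logistic fits of titration data. SW-13 cells in serum-free medium received compounds (up to 46 uM final) for 48 h before CellTiter-Glo luminescence.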

| Structure (SMILES) | Potency [1] | Potency [2] | Potency [3] | Potency [4] | Potency [5] | Potency [6] | Potency [7] | Potency [8] | Potency [9] | Potency [10] | Potency [11] | Potency [12] | activity (max response) [13] | activity change, negative = inhibition [1] | activity change, negative = viability loss [11] | Potency [13] | viability, % of control [2] |
| --- | --- | --- | --- | --- | --- | --- | --- | --- | --- | --- | --- | --- | --- | --- | --- | --- | --- |
| CCN(CC)CCCC(C)Nc1nc(C)cc(Nc2ccc3nc(C)cc(N)c3c2)n1 (stereo not given) | inactive | 16.6 µM (active) | inactive | inactive | inactive | inactive | inactive | inactive | inactive | inactive | inactive |  |  |  |  |  |  |
| Nc1ccn([C@@H]2CS[C@H](CO)O2)c(=O)n1 | inactive | inactive | inactive | inactive | inactive | inactive | inactive | inactive | inactive | inactive | inactive | inactive | 7.41% |  |  |  |  |
| O=C1CCC(N2C(=O)c3ccccc3C2=O)C(=O)N1 (stereo not given) | inactive | inactive | inactive | inactive | inactive | inactive | inactive |  |  | inactive |  | inactive | 13.3% and -15.2% |  |  |  |  |
| N[C@@H](C(=O)N[C@@H]1C(=O)N2C(C(=O)O)=C(Cl)CS[C@H]12)c1ccccc1 |  | 0.686 µM (active) | inactive | inactive | inactive | inactive | inactive | inactive | inactive | inactive |  | inactive |  | -8.83% [at 11.5 µM] | -18.4% [at 9.17 µM] |  |  |
| COc1ccccc1OC(=O)Oc1ccccc1OC | inactive | 5.96 µM (active) |  |  |  |  |  |  |  |  |  |  | 1.52% |  |  |  |  |
| OCc1cccnc1 | inactive | inactive |  |  |  |  |  |  |  |  |  |  | 0.385% |  |  |  |  |
| Nc1nc(N)nc(-c2cc(Cl)ccc2Cl)n1 | inactive | inactive | inactive | inactive | inactive | inactive | inactive | inactive |  | inactive | inactive |  | 2.1% and -6.28% |  |  |  |  |
| Nc1ncn([C@H]2C[C@H](O)[C@@H](CO)O2)c(=O)n1 | inactive | 4.68 µM (active) |  |  |  |  |  |  | 2640 nM (active) |  | inactive | 2960 nM (active) |  |  |  |  |  |
| CCOC(=O)C(C)(C)Oc1ccc(Cl)cc1 | inactive | inactive | inactive | inactive |  | inactive | inactive | inactive | inactive | inactive | inactive | inactive | 0.705% and -17.8% |  |  |  |  |
| C#CCC(Cc1cnc2nc(N)nc(N)c2n1)c1ccc(C(=O)N[C@@H](CCC(=O)O)C(=O)O)cc1 (stereo not given in full) | inactive | 0.0021 µM (active) | 187 nM (active) |  |  | 37.2 nM (active) |  |  | 59 nM (active) |  | 15.8 nM (active) |  |  |  |  | 35.5 nM (active) |  |
| CCN(CCO)CCCC(C)Nc1ccnc2cc(Cl)ccc12 (stereo not given) |  |  | 10500 nM (active) |  |  | 4180 nM (active) | 2640 nM (active) |  |  |  |  |  | 4.84% and 9.37% | 10.6% [at 4.83 µM] | 1.42% [at 3.81 µM] and 0.71% [at 3.81 µM] |  | 88.8% [at 4.97 µM] |
| CS(=O)(=O)N1CCc2c(-c3cnc(N)nc3)nc(N3CCOCC3)nc21 | inactive | 4.17 µM (active) | 8330 nM (active) |  |  |  |  |  | 4690 nM (active) |  | 708 nM (active) |  |  |  |  |  |  |
| Cn1cc(-c2ccc(F)c(C(F)(F)F)c2)nc1C1CCN(c2ncnc3[nH]ncc23)CC1 | inactive | inactive | inactive | inactive | inactive | inactive | inactive | inactive | inactive |  | inactive | inactive | 13.1% |  |  |  |  |
| COc1ccccc1OCC(O)COC(N)=O (stereo not given) | inactive | inactive | inactive | inactive |  |  | inactive | inactive | inactive |  | inactive | inactive | -1.45% |  |  |  |  |
| CC1(C)CC(=O)c2c(C(F)(F)F)nn(-c3ccc(C(N)=O)c(NC4CCC(OC(=O)CN)CC4)c3)c2C1 (stereo not given) | 15100 nM (active) | 51.7 nM (active) and 37.2 nM (active) | 372 nM (active) | 296 nM (active) | 332 nM (active) |  |  |  | 264 nM (active) | 296 nM (active) | 501 nM (active) | 264 nM (active) |  |  |  |  |  |
| CC(C)c1noc(N2CCC(COc3ccc(-c4ccc(S(C)(=O)=O)cc4)nc3)CC2)n1 | inactive | 5.25 µM (active) | inactive | inactive | inactive | inactive | inactive | inactive |  |  | inactive | inactive | -1.34% |  |  |  |  |
| CCN(CC)C(=O)c1ccc(O)c(OC)c1 | inactive | inactive |  |  |  |  |  |  |  |  |  |  | 3.37% |  |  |  |  |
| CCOC(=O)N1c2ccc(C(F)(F)F)cc2[C@@H](N(Cc2cc(C(F)(F)F)cc(C(F)(F)F)c2)C(=O)OC)C[C@H]1CC | inactive | 7.42 µM (active) | inactive | inactive | inactive | inactive | inactive | inactive |  |  | inactive | inactive | 4.35% |  |  |  |  |
| NCCCCCC(=O)O | inactive | inactive | inactive | inactive | inactive | inactive | inactive | inactive | inactive |  | inactive |  |  |  |  |  |  |
